Assay results published in PubChem BioAssay (EPA / NIEHS).
Records with an inconclusive call do not appear. Active and inactive are the calls of the source. Rule for the calls, unless noted: active = hit-call score of the fitted dose curve at least 0.9, where 1 is the maximum; inactive = score below 0.9.

Key:
[1] = read-out: Phosphatase and tensin (PTEN), PTEN (gene 5728); experiment: LTEA_HepaRG_PTEN: Life Technologies and Expression Analysis (LTEA) Assay for Phosphatase and tensin (PTEN) using HepaRG (AID 2283523); conditions: mRNA level, 48 h; actives raise or lower the signal
Summary of the method: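 Expression of PTEN is quantified in the human liver line HepaRG following two days of dosing (top concentration 100 uM, half-log dilutions, 0.5% DMSO). Values derive from bidirectional curve fitting relative to DMSO controls.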

[2] = read-out: solute carrier (SLC22A1), SLC22A1 (gene 6580); experiment: LTEA_HepaRG_SLC22A1: Life Technologies and Expression Analysis (LTEA) Assay for solute carrier (SLC22A1) using HepaRG (AID 2283524); conditions: mRNA level, 48 h; actives raise or lower the signal;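 for AC50: differentiated human HepaRG liver cells in serum-free induction medium; TaqMan qRT-PCR normalized to ACTB GAPDH and POLR2A housekeeping genes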
Summary of the method: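 Transcript induction or suppression of SLC22A1 in human HepaRG cultures is scored after 48 h chemical treatment, with DMSO (0.5%) as baseline for bidirectional fitting. Concentrations span eight half-log points topping at 100 uM.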

[3] = read-out: Pyruvate Dehydrogenase Kinase 4 (PDK4), PDK4 (gene 5166); experiment: LTEA_HepaRG_PDK4: Life Technologies and Expression Analysis (LTEA) Assay for Pyruvate Dehydrogenase Kinase 4 (PDK4) using HepaRG (AID 2283525); conditions: mRNA level, 48 h; actives raise or lower the signal
Summary of the method: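 Eight-point, half-log concentration series (max 100 uM, 0.5% DMSO) applied to differentiated HepaRG cells for 48 h in duplicate. Endpoint: PDK4 mRNA induction or repression by qRT-PCR against DMSO baseline.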

[4] = read-out: Nuclear factor erythroid 2-related factor 2 (Homo sapiens) (UniProt Q16236); experiment: LTEA_HepaRG_NFE2L2: Life Technologies and Expression Analysis (LTEA) Assay for Nuclear factor erythroid 2-related factor 2 (NFE2L2) Transcription Factor using HepaRG (AID 2283527); conditions: mRNA level, 48 h; actives raise or lower the signal
Summary of the method: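 Human liver HepaRG line treated in duplicate for 48 h with an eight-point series topping at 100 uM. Gene expression of NFE2L2 by qRT-PCR, bidirectionally fitted against the vehicle control.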

[5] = read-out: succinate dehydrogenase complex iron sulfur subunit B (SDHB), SDHB (gene 6390); experiment: LTEA_HepaRG_SDHB: Life Technologies and Expression Analysis (LTEA) Assay for succinate dehydrogenase complex iron sulfur subunit B (SDHB) using HepaRG (AID 2283528); conditions: mRNA level, 48 h; actives raise or lower the signal
Summary of the method: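 HepaRG, 48 h exposure, 8-pt half-log series from 100 uM in 0.5% DMSO, duplicates. Readout: SDHB mRNA by Fluidigm qRT-PCR vs housekeeping genes; bidirectional fit relative to DMSO.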

[6] = read-out: Signal transducer and activator of transcription 3 (Homo sapiens) (UniProt P40763); experiment: LTEA_HepaRG_STAT3: Life Technologies and Expression Analysis (LTEA) Assay for Signal transducer and activator of transcription (STAT3) using HepaRG (AID 2283529); conditions: mRNA level, 48 h; actives raise or lower the signal
Summary of the method: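 In this transcriptional endpoint, HepaRG cultures receive test chemicals at up to 100 uM for 48 h, tested in duplicate. STAT3 mRNA is normalized to ACTB, GAPDH and POLR2A.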

[7] = read-out: solute carrier (SLCO1B1), SLCO1B1 (gene 10599); experiment: LTEA_HepaRG_SLCO1B1: Life Technologies and Expression Analysis (LTEA) Assay for solute carrier (SLCO1B1) using HepaRG (AID 2283530); conditions: mRNA level, 48 h; actives raise or lower the signal
Summary of the method: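 Gain or loss of SLCO1B1 mRNA is fitted against the 0.5% DMSO vehicle in human HepaRG liver cells treated 48 h at up to 100 uM in half-log steps. Expression comes from qRT-PCR normalized to endogenous controls.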

[8] = read-out: sulfotransferase 2A1 (SULT2A1), SULT2A1 (gene 6822); experiment: LTEA_HepaRG_SULT2A1: Life Technologies and Expression Analysis (LTEA) Assay for sulfotransferase 2A1 (SULT2A1) using HepaRG (AID 2283531); conditions: mRNA level, 48 h; actives raise or lower the signal
Summary of the method: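 Cells were plated and cultured 48 h, switched to serum-free induction medium, then dosed in duplicate for 48 h (8 concentrations, max 100 uM). RNA was isolated and SULT2A1 expression measured by qRT-PCR; gain or loss of signal fitted relative to DMSO.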

[9] = read-out: Transforming Growth Factor (TGFA), TGFA (gene 7039); experiment: LTEA_HepaRG_TGFA: Life Technologies and Expression Analysis (LTEA) Assay for Transforming Growth Factor (TGFA) using HepaRG (AID 2283532); conditions: mRNA level, 48 h; actives raise or lower the signal
Summary of the method: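 Gene expression of TGFA was quantified by qRT-PCR after human HepaRG cells were treated for 48 h with test chemicals (eight concentrations, highest 100 uM, 0.5% DMSO). Activity in either direction was fitted relative to DMSO.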

[10] = read-out: Transforming Growth Factor (TGFB1), TGFB1 (gene 7040); experiment: LTEA_HepaRG_TGFB1: Life Technologies and Expression Analysis (LTEA) Assay for Transforming Growth Factor (TGFB1) Transporter using HepaRG (AID 2283533); conditions: mRNA level, 48 h; actives raise or lower the signal
Summary of the method: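 Expression change of TGFB1 in human HepaRG cells is measured after a 48 h chemical exposure, up to 100 uM in 0.5% DMSO vehicle. Curves are fitted in both directions relative to the DMSO baseline.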

[11] = read-out: TIMP1, TIMP1 (gene 7076); experiment: LTEA_HepaRG_TIMP1: Life Technologies and Expression Analysis (LTEA) Assay for TIMP1 using HepaRG (AID 2283534); conditions: mRNA level, 48 h; actives raise or lower the signal
Summary of the method: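 We dosed human liver HepaRG cultures for 48 hours with up to 100 uM test chemical and measured TIMP1 expression by qRT-PCR. Activity in either direction is fitted relative to the 0.5% DMSO vehicle.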

[12] = read-out: Tumor necrosis factor receptor 1 (TNFRSF1A), TNFRSF1A (gene 7132); experiment: LTEA_HepaRG_TNFRSF1A: Life Technologies and Expression Analysis (LTEA) Assay for Tumor necrosis factor receptor 1 (TNFRSF1A) using HepaRG (AID 2283535); conditions: mRNA level, 48 h; actives raise or lower the signal
Summary of the method: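 Expression of TNFRSF1A in human HepaRG liver cells was measured by qRT-PCR 48 h after chemical dosing (maximum 100 uM). Bidirectional curve fitting used 0.5% DMSO as baseline.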

[13] = read-out: Thyroid Hormone Responsive (THRSP), THRSP (gene 7069); experiment: LTEA_HepaRG_THRSP: Life Technologies and Expression Analysis (LTEA) Assay for Thyroid Hormone Responsive (THRSP) using HepaRG (AID 2283536); conditions: mRNA level, 48 h; actives raise or lower the signal
Summary of the method: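 Cell model: human HepaRG, approx. 100,000 cells/well, 0.5% DMSO vehicle. Exposure lasts 48 h; phenobarbital 1 mM serves as induction positive control. Gene expression is measured by qRT-PCR against three endogenous control genes.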

[14] = read-out: Cellular tumor antigen p53 (Homo sapiens) (UniProt P04637); experiment: LTEA_HepaRG_TP53: Life Technologies and Expression Analysis (LTEA) Assay for Tumor Protein P53 (TP53) using HepaRG (AID 2283537); conditions: mRNA level, 48 h; actives raise or lower the signal
Summary of the method: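 HepaRG, 48 h exposure, top 100 uM, half-log 8-point, 0.5% DMSO vehicle, duplicates. Read: TP53 mRNA by TaqMan qRT-PCR, normalised to ACTB/GAPDH/POLR2A; bidirectional fit vs DMSO.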

[15] = read-out: UDP glucuronosyltransferase (UGT1A1), UGT1A1 (gene 54658); experiment: LTEA_HepaRG_UGT1A1: Life Technologies and Expression Analysis (LTEA) Assay for UDP glucuronosyltransferase (UGT1A1) using HepaRG (AID 2283538); conditions: mRNA level, 48 h; actives raise or lower the signal
Summary of the method: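 HepaRG, 48 h chemical exposure (top 100 uM, half-log 8-pt, 0.5% DMSO vehicle), duplicate wells; qRT-PCR (TaqMan, Fluidigm array) for UGT1A1 mRNA, housekeeping-normalized; bidirectional curve fit vs DMSO baseline.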

[16] = read-out: UDP glucuronosyltransferase (UGT1A6), UGT1A6 (gene 54578); experiment: LTEA_HepaRG_UGT1A6: Life Technologies and Expression Analysis (LTEA) Assay for UDP glucuronosyltransferase (UGT1A6) using HepaRG (AID 2283539); conditions: mRNA level, 48 h; actives raise or lower the signal
Summary of the method: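 Endpoint is UGT1A6 transcript induction or loss in a human liver cell line, quantified by TaqMan qRT-PCR 48 h after dosing. Concentrations ran from 100 uM downward in half-log steps in 0.5% DMSO; activity was fitted in both directions versus vehicle.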

[17] = read-out: X-box binding protein 1 (XBP1), XBP1 (gene 7494); experiment: LTEA_HepaRG_XBP1: Life Technologies and Expression Analysis (LTEA) Assay for X-box binding protein 1 (XBP1) using HepaRG (AID 2283540); conditions: mRNA level, 48 h; actives raise or lower the signal
Summary of the method: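 Human HepaRG monolayers receive test chemical for 48 h across an eight-point half-log series starting at 100 uM. XBP1 mRNA gain or loss is scored against DMSO by qRT-PCR.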

[18] = LTEA_HepaRG_LDH_cytotoxicity: Cytotoxicity Assessment in the Life Technologies and Expression Analysis (LTEA) Assay (AID 2283563; active = hit-call score of the fitted dose curve at least 0.9, where 1 is the maximum;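 for AC50: LDH activity released into spent culture medium as a marker of cell death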)
Summary of the method: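 Human HepaRG hepatic cells are treated with test chemicals for 48 h at up to 100 uM in 0.5% DMSO. Cytotoxicity is scored from medium LDH against the vehicle control.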

[19] = ATG_XTT_Cytotoxicity: Cytotoxicity Assessment in the Attagene TRANS-FACTORIAL HepG2 Assay (AID 2283584; active = hit-call score of the fitted dose curve at least 0.9, where 1 is the maximum)
Summary of the method: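 Transfect HepG2 with GAL4-UAS reporter units, dose compound, incubate 24 h, then measure viable cell number by XTT. Fit concentration response against DMSO baseline.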

[20] = read-out: NAD(P)H dehydrogenase [quinone] 1 (NQO1), NQO1 (gene 1728); experiment: LTEA_HepaRG_NQO1: Life Technologies and Expression Analysis (LTEA) Assay for NAD(P)H dehydrogenase [quinone] 1 (NQO1) using HepaRG (AID 2283526); conditions: mRNA level, 48 h; actives raise or lower the signal
Summary of the method: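 qRT-PCR read-out (Fluidigm TaqMan), normalized to three housekeeping genes, after 48 h chemical exposure of HepaRG cells. Concentrations: eight points, top 100 uM, half-log steps, 0.5% DMSO vehicle. Gain or loss of signal fitted relative to DMSO.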

Measured: AC50

Signal transducer and activator of transcription 3 (Homo sapiens), sequence (P40763 whole entry, looked up): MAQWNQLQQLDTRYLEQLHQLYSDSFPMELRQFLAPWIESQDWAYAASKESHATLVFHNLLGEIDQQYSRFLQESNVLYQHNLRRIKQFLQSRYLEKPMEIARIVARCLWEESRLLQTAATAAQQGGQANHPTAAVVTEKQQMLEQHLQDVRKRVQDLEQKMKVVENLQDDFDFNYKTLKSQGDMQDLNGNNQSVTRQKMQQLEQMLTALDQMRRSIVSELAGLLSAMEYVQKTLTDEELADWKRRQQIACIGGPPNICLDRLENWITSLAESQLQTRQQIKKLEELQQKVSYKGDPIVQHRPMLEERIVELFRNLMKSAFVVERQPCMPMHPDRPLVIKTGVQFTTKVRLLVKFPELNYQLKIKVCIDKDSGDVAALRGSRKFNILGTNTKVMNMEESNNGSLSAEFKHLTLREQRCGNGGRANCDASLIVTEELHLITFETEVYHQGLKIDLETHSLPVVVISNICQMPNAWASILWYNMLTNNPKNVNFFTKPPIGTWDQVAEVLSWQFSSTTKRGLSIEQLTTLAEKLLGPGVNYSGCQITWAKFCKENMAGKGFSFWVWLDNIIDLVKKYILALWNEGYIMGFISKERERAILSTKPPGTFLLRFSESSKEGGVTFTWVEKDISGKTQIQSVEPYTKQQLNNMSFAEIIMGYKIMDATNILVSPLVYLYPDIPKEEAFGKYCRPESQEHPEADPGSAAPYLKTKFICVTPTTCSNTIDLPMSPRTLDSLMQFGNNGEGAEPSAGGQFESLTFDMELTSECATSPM
Nuclear factor erythroid 2-related factor 2 (Homo sapiens), sequence (Q16236 whole entry, looked up): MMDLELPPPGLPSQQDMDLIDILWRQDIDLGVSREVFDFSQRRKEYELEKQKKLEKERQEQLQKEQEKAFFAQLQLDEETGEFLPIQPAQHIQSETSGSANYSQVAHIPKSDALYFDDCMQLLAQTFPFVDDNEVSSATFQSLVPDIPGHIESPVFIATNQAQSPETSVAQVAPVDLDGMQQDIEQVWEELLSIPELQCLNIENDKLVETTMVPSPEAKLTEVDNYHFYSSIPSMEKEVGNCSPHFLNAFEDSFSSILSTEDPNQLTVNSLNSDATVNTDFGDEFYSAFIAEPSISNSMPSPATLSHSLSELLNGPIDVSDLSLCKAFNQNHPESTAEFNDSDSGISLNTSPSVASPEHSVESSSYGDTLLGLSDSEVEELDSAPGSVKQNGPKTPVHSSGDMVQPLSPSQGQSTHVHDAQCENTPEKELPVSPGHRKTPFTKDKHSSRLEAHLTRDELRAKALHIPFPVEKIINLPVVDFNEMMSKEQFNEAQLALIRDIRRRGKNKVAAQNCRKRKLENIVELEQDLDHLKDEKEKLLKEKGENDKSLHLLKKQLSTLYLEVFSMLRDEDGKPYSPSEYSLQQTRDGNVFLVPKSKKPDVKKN
Cellular tumor antigen p53 (Homo sapiens), sequence (P04637 whole entry, looked up): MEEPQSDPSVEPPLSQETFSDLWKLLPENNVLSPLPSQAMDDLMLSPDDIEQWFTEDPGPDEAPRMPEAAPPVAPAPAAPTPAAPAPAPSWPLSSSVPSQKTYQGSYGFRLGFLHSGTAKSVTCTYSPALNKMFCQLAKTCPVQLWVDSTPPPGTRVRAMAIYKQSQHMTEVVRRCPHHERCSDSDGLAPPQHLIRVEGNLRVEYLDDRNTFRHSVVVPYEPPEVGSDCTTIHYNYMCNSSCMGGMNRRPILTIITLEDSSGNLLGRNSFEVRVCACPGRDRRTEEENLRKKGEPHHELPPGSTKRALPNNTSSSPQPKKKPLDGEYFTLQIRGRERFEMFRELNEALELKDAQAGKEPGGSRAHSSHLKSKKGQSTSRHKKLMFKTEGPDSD

O=S1(=O)CCCO1
not listed: [20]
inactive: all other assays above

c1ccc(C(O[C@@H]2CCCN(CCc3ccc4c(c3)OCO4)C2)c2ccccc2)cc1
inactive: [5] | [6] | [11] | [13] | [17]
active: [1] 79.6 µM | [2] 79.2 µM | [3] 73.5 µM | [20] 78.9 µM | [4] 67.8 µM | [7] 86.5 µM | [8] 79.3 µM | [9] 77.1 µM | [10] 9.92 µM | [12] 85.9 µM | [14] 75.4 µM | [15] 79.1 µM | [16] 83 µM

C=CN1CCCC1=O
not listed: [20]
inactive: all other assays above

CCn1nc(C)c2c1C(=O)NCC(c1ccc(O)cc1)=N2
active: [15] 34.1 µM
not listed: [19] | [20]
inactive: all other assays above

CCCCOC(=O)c1ccccc1
not listed: [18] | [19] | [20]
inactive: all other assays above

CC(=O)c1ccccc1
not listed: [18] | [19]
inactive: all other assays above

OCC(CO)(CO)CO
not listed: [5] | [14] | [18]
inactive: all other assays above

COc1cc(C(C)C)c2c(c1)S(=O)(=O)N(COc1cc(=O)n3cccc(OCCN4CCCCC4)c3n1)C2=O
inactive: [3] | [20] | [5] | [6] | [9] | [10] | [12] | [17]
active: [1] 22.6 µM | [2] 20.8 µM | [4] 22.8 µM | [7] 21.1 µM | [8] 23.7 µM | [11] 19.8 µM | [13] 20.8 µM | [15] 22.6 µM | [16] 19.9 µM | [18] 19.2 µM

c1ccc2ncccc2c1
active: [4] 50 µM
not listed: [18] | [19]
inactive: all other assays above

CCCCCCOC(=O)CC(CC(=O)OCCCCCC)(OC(=O)CCC)C(=O)OCCCCCC
not listed: [14] | [18] | [20]
inactive: all other assays above

OCCNCCO
active: [2] 50 µM | [3] 50 µM | [8] 21.9 µM | [15] 9.92 µM | [17] 50 µM
not listed: [14] | [20]
inactive: all other assays above

CCCCCCCCN(C)C
not listed: [18] | [20]
inactive: all other assays above

CCCCCOC(C)=O
not listed: [14] | [18] | [20]
inactive: all other assays above

COS(C)(=O)=O
not listed: [14] | [18] | [19] | [20]
inactive: all other assays above
